The values below come from PubChem BioAssay (NCATS).

Where “and” joins values, the source holds several entries; their conditions need not be identical. Equal values may be shown once. Records with an inconclusive call do not appear. A number with no mark means an inactive call. Calls of active or inactive are those of the source. Unless noted, calls come from the whole dose curve; as a rule, active = well fitted curve in the direction sought with a large enough effect; inconclusive = small, poorly fitted or top-dose-only effect, or another doubt; inactive = no such curve, though single readings can be large; an effect the other way counts as inactive or inconclusive.

Assay [1] in a line: qHTS assay for small molecule agonists of the antioxidant response element (ARE) signaling pathway measured by Nrf2-dependant transcriptional activity (AID 720636; active = well fitted curve in the direction sought with a large enough effect in the repeat runs; an effect the other way counts as inactive or inconclusive;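 note: HepG2 cells with an ARE-driven luciferase reporter; % of control where 0% means no effect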). The essentials:
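HepG2 ARE-luc reporter line, 1% dialyzed FBS; 6 hr attachment at 37 C, compound pinned in, 16 hr at 37 C/5% CO2; ONE-Glo, 30 min RT, luminescence read.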

Assay [2] can be described thus: qHTS assay for small molecule antagonists of the retinoid-related orphan receptor gamma (ROR-gamma) signaling pathway - cell viability counter screen (AID 720652; active = well fitted curve in the direction sought with a large enough effect in the repeat runs; an effect the other way counts as inactive or inconclusive;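 note: CHO reporter cells with doxycycline-induced ROR-gamma expression; series mostly up to about 92 µM; compound exposure lasted 16 hr before ATP read; % is set by controls: 0 for no effect and ±100 for the full control effect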). The method in brief:
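ATP-based viability readout in the ROR-gamma reporter CHO cells after 16 hr compound exposure under doxycycline induction.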

Assay [3] in a line: qHTS assay for small molecule agonists of the antioxidant response element (ARE) signaling pathway measured by Nrf2-dependant transcriptional activity - cell viability counter screen (AID 720653; active = well fitted curve in the direction sought with a large enough effect in the repeat runs; an effect the other way counts as inactive or inconclusive; note: % is set by controls: 0 for no effect and ±100 for the full control effect). The settings on record: ARE-bla HepG2 viability, CellTiter-Glo ATP luminescence, 16 h; hits give low values. The essentials: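 ARE-bla HepG2 cells treated with compounds for 16 h at 37C; this counter screen measures viability as intracellular ATP by CellTiter-Glo luminescence after 30 min at room temperature.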
On the technique in general: In qHTS, concentration-response curves come from the screen itself.

Assay [4] can be described thus: qHTS Assay for Identifying Gametocytocidal Compounds (AID 743244).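 For max response: % is set by controls: 0 for no effect and ±100 for the full control effect; actives lower the fluorescent signal which means gametocytes are killed.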 Note: potency is the fitted concentration of half-maximal effect. As to conditions: P. falciparum 3D7 stage III-V gametocytes, alamarBlue, 72 h; max response: hits give low values. The method in brief:
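Stage III–V gametocytes of P. falciparum 3D7 were seeded at 20,000 cells/well onto pre-dispensed compounds. After 72 h, 37 °C, 5% CO2, alamarBlue was added for another 24 h.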

Assay [5] in a line: qHTS assay for cell viability of HEK293 cells (AID 743288). Note: % is set by controls: 0 for no effect and ±100 for the full control effect; nearly all actives have a fitted effect of over 50% in size. As to conditions: ATP luminescence (CellTiter-Glo), 18 h, hits give low values. The essentials: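 Quantitative high-throughput screen: compounds were pinned onto parental HEK293 cells (2,000 per well) after a minimum 5 h settling at 37 C, incubated 18 h at 37 C, and intracellular ATP measured by luciferase luminescence.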

Assay [6] can be described thus: qHTS assay for cell viability of the p53RE-bla HCT-116 cell line (AID 743292). Note: % is set by controls: 0 for no effect and ±100 for the full control effect; nearly all actives have a fitted effect of over 55% in size. The method in brief: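 Luminescent ATP quantitation (CellTiter-Glo) served as the viability read-out; reagent was added after 16 h compound exposure at 37 C and read after 30 min at room temperature. Cells: p53RE-bla HCT-116, 4,000 per well.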
Assay [7] is described as follows: qHTS assay for measurement of the activity of small molecule inhibitors on Zika virus induced Caspase-3 activity in human iPSC derived neural progenitor cells (hNPCs) (AID 1224857). Note: % of control where 0% means no effect; nearly all actives have a fitted effect of over 65% in size. The method in brief:
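Values are percent inhibition of virus-induced caspase-3/7 signal, scaled between uninfected cells and ZIKV-infected cells. Infection used 2 FFU/cell for 6 h after 1 h compound exposure.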

For `C/C=C/c1ccc(O)c(OC)c1`, the result in assay [1], in assay [2] and in assay [6] was inactive. The max response is -8.93% and -1.72% in assay [3]; 26.3% in assay [4]; -4.69% and 11.4% in assay [5]. Moreover, the Potency entry in assay [7] is “inactive”.
For `NC(=O)c1ccccc1O`, the outcome in assay [1], in assay [2] and in assay [6] was inactive. The max response in assay [3] was -0.33%; in assay [4] it was -5.71%; in assay [5], -5%. In addition, the Potency result in assay [7] was “inactive”.
For `O=C(CN1CCN(Cc2ccc3c(c2)OCO3)CC1)N1c2ccccc2Sc2ccccc21`, the Potency entry in assay [7] was “inactive”.
Turning to `Cc1cc(CC(=O)O)c(C)n1-c1ccc(Cl)cc1`, in assay [7], the Potency result was “inactive”.
Still for that read-out and setting: the result for `CCN(CC)CCNc1ccc(CO)c2sc3ccccc3c(=O)c12` reads “inactive”; that for `C=C[C@H]1CN2CC[C@H]1C[C@H]2[C@H](O)c1ccnc2ccc(OC)cc12`, “inactive”; that for `O=C(NCCc1c[nH]c2ccccc12)c1cccnc1`, “inactive”.
The same measure, in the same setting: under `O=C(Oc1cccc2cccnc12)c1ccccc1` stands “inactive”.
In the case of `CCOc1ccc(NC(C)=O)cc1`, the molecule was classed as inactive in assay [1], in assay [2] and in assay [6]. For the same molecule, the max response in assay [3] is 3.98% and -0.784%; in assay [4], 18.5%; in assay [5], -2.1% and -6.16%. Also, the Potency result in assay [7] was “inactive”.
With `CC1(COc2ccc(CC3SC(=O)NC3=O)cc2)CCCCC1` (stereo not given), the max response in assay [3] was -9.6%; in assay [4], 2.09%; in assay [5], -6.86%. Besides, the Potency entry in assay [7] was “inactive”.
As for `O=S(c1cc(Cl)cc(Cl)c1O)c1cc(Cl)cc(Cl)c1O`, the max response in assay [4] was 11.4%. Further, the Potency entry in assay [7] is “inactive”.
`O=C(c1ccc(F)cc1)C1CCN(CCn2c(=S)[nH]c3ccccc3c2=O)CC1`: the max response in assay [4] is -2.47%. In assay [7], the Potency result was “inactive”.
As for `CCN(CC)CCOc1ccc2c(c1)C(=O)c1cc(OCCN(CC)CC)ccc1-2`, the Potency in assay [4] is 12.6 µM (active). For the same molecule, in assay [7], the Potency result is “inactive”.
On to `CCCCCCCCCCCCCCCCO`, for which the outcome in assay [1] was inactive. The max response was -4.14% in assay [3] and -3.2% in assay [5]. In addition, in assay [7], the Potency result is “inactive”.
Turning to `CC(=O)Nc1ncc([N+](=O)[O-])s1`, in assay [4], the max response was -10.1%. Besides, in assay [7], the Potency result was “inactive”.
As to `COc1cc(C(=O)N2CCCCCCC2)cc(OC)c1OC`, in assay [4], the max response is 12.8%. Also, the Potency result in assay [7] is “inactive”.
As to `CC(=O)Nc1ccc(CC(=O)O)cc1`, in assay [4], the max response was 7.88%. Also, the Potency result in assay [7] is “inactive”.
The matching figures for `CN1CCN(c2cc3c(cc2F)c(=O)c(C(=O)O)cn3-c2ccc(F)cc2)CC1`: -4.31% and “inactive”.
For the molecule `CCCCOC(=O)CC(CC(=O)OCCCC)(OC(C)=O)C(=O)OCCCC`, the result in assay [1] and in assay [6] was inactive. Further, the figures for the max response in assay [3], in assay [4] and in assay [5] were -1.72%, 2.63% and -16.9%, respectively. In assay [7], the Potency result is “inactive”.
For the molecule `C[N+]1(CC2COC(c3ccccc3)(C3CCCCC3)O2)CCCCC1` (stereo not given), the Potency in assay [4] was 11.2 µM (active). In addition, the Potency result in assay [7] is “inactive”.
Consider `O=C(O)P(=O)(O)O`, for which the max response in assay [4] is 10.4%. For the same molecule, the Potency entry in assay [7] was “inactive”.
Take `CC(C)Nc1cccnc1N1CCN(C(=O)c2cc3cc(NS(C)(=O)=O)ccc3[nH]2)CC1`: the max response in assay [4] was -8.7%. The Potency result in assay [7] is “inactive”.
Regarding `Cc1ccc(-c2ncc(Cl)cc2-c2ccc(S(C)(=O)=O)cc2)cn1`, the max response in assay [4] is 12.8%. Besides, the Potency result in assay [7] was “inactive”.
On to `CCCCCCCCOc1ccc(C(=O)c2ccccc2)c(O)c1`, for which the molecule was called inactive in assay [1] and in assay [6]. Also, the max response was -12.5% in assay [3], -5.25% in assay [4] and -9.08% in assay [5]. In addition, the Potency entry in assay [7] is “inactive”.
`COP(=O)(OC)OC(c1ccc(Cl)cc1)P(=O)(OC)OC` (stereo not given): the max response in assay [4] is 0.577%. Besides, the Potency entry in assay [7] is “inactive”.
Take `CCCCC(CC)COC(=O)/C=C/c1ccc(OC)cc1` (stereo not given): the max response in assay [4] is 11.8%. The Potency entry in assay [7] was “inactive”.
Take `CN(C)C(=O)Nc1ccc(Cl)c(Cl)c1`: the max response in assay [3] is 12.2%; in assay [4], -3.3%; in assay [5], -11.4%. Besides, in assay [6], the call was inactive. In addition, the Potency entry in assay [7] is “inactive”.
Consider `c1ccc(CC2=NCCN2)cc1`, for which, in assay [4], the max response is -3.06%. Further, the Potency result in assay [7] is “inactive”.
On to `C#C[C@]1(O)CC[C@H]2[C@@H]3CCC4=Cc5oncc5C[C@]4(C)[C@H]3CC[C@@]21C`, for which the call in assay [1] and in assay [6] was inactive. Further, the results for the max response in assay [3], in assay [4] and in assay [5] were 1.42%, -4.72% and -10.7%, respectively. In addition, the Potency result in assay [7] is “inactive”.
For the molecule `C=C1c2cccc(O)c2C(O)=C2C(=O)[C@]3(O)C(O)=C(C(N)=O)C(=O)[C@@H](N(C)C)[C@@H]3[C@@H](O)[C@H]12`, in assay [4], the max response was -4.37%. The Potency entry in assay [7] is “inactive”.
Consider `C=C[C@@]1(C)CC(=O)[C@]2(O)[C@@]3(C)[C@@H](O)CCC(C)(C)[C@@H]3[C@H](O)[C@H](OC(C)=O)[C@@]2(C)O1`, for which the max response in assay [3] was 4.11%; in assay [4], -8.6%; in assay [5], -8.77%. Besides, the molecule was classed as inactive in assay [6]. In addition, in assay [7], the Potency entry is “inactive”.
On to `OC[C@H]1O[C@@H](Oc2ccc(O)cc2)[C@H](O)[C@@H](O)[C@@H]1O`, for which, in assay [4], the max response was 0.374%. Moreover, in assay [7], the Potency result is “inactive”.
The corresponding values for `CC(=O)O[C@H]1C[C@@H]2CC[C@@H]3[C@H](CC[C@@]4(C)[C@H]3C[C@H]([N+]3(C)CCCCC3)[C@@H]4OC(C)=O)[C@@]2(C)C[C@@H]1N1CCCCC1` are -2.39% and “inactive”.
In the case of `COc1ccc(C(Cl)=C(c2ccc(OC)cc2)c2ccc(OC)cc2)cc1`, the molecule was called inactive in assay [1] and in assay [6]. The values for the max response in assay [3], in assay [4] and in assay [5] were -11.1%, 5.06% and -29.7%, respectively. For the same molecule, the Potency result in assay [7] is “inactive”.
With `CCCCCCCC/C=C\CCCCCCCCN`, the molecule was classed as inactive in assay [1] and in assay [6]. The max response in assay [3] was 3.81%; in assay [5], -0.943%. Besides, the Potency entry in assay [7] was “inactive”.
Regarding `O=C(O)C(Cc1cc(I)c(O)c(I)c1)c1ccccc1` (stereo not given), the max response in assay [4] is -2.86%. Further, the Potency entry in assay [7] was “inactive”.
